According to PubChem BioAssay AID1159580 (chemical genetic matrix, 2015):
Among all 5,500 compounds or so, about 2,000 (36%) were called active. Another 18% or so got no clear call; they are omitted. Cut-off read from the data, not from the text of the source: active = normalized growth mostly below about 0.91 (no sharp cut-off); inconclusive = no clear call, values can overlap the other calls; inactive = mostly above about 0.92. The list shows a part of the results.

Test: chemical genetic growth profiling, strain panel (AID 1159580);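 note: tested at 20 µM; growth read once vehicle control cultures reached saturation at 30 °C; 1 = growth at the plate median or of vehicle wells; lower values mean less growth of the strain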
Conditions: S. cerevisiae deletion strains, growth OD

Measured: normalized growth

CC(=O)O[C@@H]1CC2C(C)(C)[C@H](O)C=C[C@]2(C)C2CC[C@@]3(C)[C@H](c4ccoc4)OC(=O)C4OC43[C@@]21C (stereo not given in full)
inactive: locus YAL021C, strain ccr4, hits give low values 1.02 | locus YAL026C, strain drs2, hits give low values 1.03 | locus YAL030W, strain snc1, hits give low values 1.01 | locus YBL061C, strain skt5, hits give low values 1.02 | locus YBR009C, strain hhf1, hits give low values 1.02 | locus YBR023C, strain chs3, hits give low values 1.03 | locus YBR171W, strain sec66, hits give low values 1.01 | locus YBR231C, strain swc5, hits give low values 1.02 | locus YBR279W, strain paf1, hits give low values 1.02 | locus YCL011C, strain gbp2, hits give low values 1.02 | locus YCL016C, strain dcc1, hits give low values 1.02 | locus YCL061C, strain MRC1, hits give low values 1.01 | locus YCL069W, strain vba3, hits give low values 1.02 | locus YCR088W, strain abp1, hits give low values 1.02 | locus YDL005C, strain med2, hits give low values 1.01 | locus YDL040C, strain nat1, hits give low values 1.02 | locus YDR001C, strain nth1, hits give low values 1.01 | locus YDR069C, strain doa4, hits give low values 1.04 | locus YDR137W, strain rgp1, hits give low values 1.03 | locus YDR159W, strain sac3, hits give low values 1.03 | locus YDR195W, strain ref2 1.06 | locus YDR297W, strain sur2, hits give low values 1.01 | locus YDR334W, strain swr1, hits give low values 1.02 | locus YDR335W, strain msn5, hits give low values 1.02 | locus YDR392W, strain spt3, hits give low values 0.963 | locus YEL003W, strain gim4, hits give low values 1.02 | locus YEL037C, strain rad23, hits give low values 1.02 | locus YEL061C, strain CIN8 (second series), hits give low values 1.01 | locus YER015W, strain faa2, hits give low values 1.02 | locus YER016W, strain bim1, hits give low values 1.02 | locus YER111C, strain swi4, hits give low values 1.02 | locus YER155C, strain BEM2 (second series), hits give low values 1.03 | locus YFR010W, strain ubp6, hits give low values 1.03 | locus YGL167C, strain pmr1, hits give low values 1.02 | locus YGL173C, strain kem1, hits give low values 1.02 | locus YGL227W, strain vid30, hits give low values 1.02 | locus YGL240W, strain doc1, hits give low values 1.02 | locus YGL253W, strain hxk2, hits give low values 1.01 | locus YHR013C, strain ard1, hits give low values 1.04 | locus YHR027C, strain rpn1, hits give low values 1.02 | locus YHR030C, strain SLT2, hits give low values 0.999 | locus YHR079C, strain IRE1, hits give low values 0.99 | locus YHR142W, strain chs7, hits give low values 1.02 | locus YJL092W, strain hpr5, hits give low values 1.02 | locus YJL095W, strain BCK1 (second series), hits give low values 1.02 | locus YJL095W, strain BCK1, hits give low values 1 | locus YJL115W, strain asf1, hits give low values 1.02 | locus YJL129C, strain trk1, hits give low values 1.04 | locus YJL154C, strain vps35, hits give low values 1.01 | locus YJL164C, strain tpk1, hits give low values 0.998 | locus YJL166W, strain qcr8, hits give low values 1.01 | locus YJL187C, strain SWE1, hits give low values 1.01 | locus YJR066W, strain TOR1, hits give low values 0.963 | locus YKL160W, strain elf1, hits give low values 1.01 | locus YKR026C, strain gcn3, hits give low values 0.998 | locus YKR091W, strain srl3, hits give low values 1.02 | locus YLL001W, strain dnm1, hits give low values 1.01 | locus YLL026W, hits give low values 1.02 | locus YLL041C, strain sdh2, hits give low values 1.01 | locus YLR027C, strain aat2, hits give low values 1.01 | locus YLR113W, strain HOG1, hits give low values 0.95 | locus YLR221C, strain rsa3, hits give low values 1.01 | locus YLR258W, strain gsy2, hits give low values 1.02 | locus YLR262C, strain YPT6 (second series), hits give low values 1.02 | locus YLR320W, strain mms22, hits give low values 1.01 | locus YLR342W, strain FKS1, hits give low values 1.03 | locus YLR357W, strain rsc2, hits give low values 1.03 | locus YLR370C, strain arc18, hits give low values 1.02 | locus YLR384C, strain iki3, hits give low values 1.02 | locus YML120C, strain ndi1, hits give low values 1.02 | locus YMR058W, strain fet3, hits give low values 1.02 | locus YMR125W, strain sto1, hits give low values 1.03 | locus YMR129W, hits give low values 1.01 | locus YMR205C, strain PFK2, hits give low values 1.02 | locus YMR231W, strain pep5, hits give low values 1.02 | locus YNL071W, strain lat1, hits give low values 1.02 | locus YNL183C, strain NPR1, hits give low values 0.955 | locus YNL209W, strain ssb2, hits give low values 1.02 | locus YNL248C, strain rpa49, hits give low values 1.01 | locus YNL322C, strain KRE1 (second series), hits give low values 1.02 | locus YNR049C, strain mso1, hits give low values 1.02 | locus YOR001W, strain rrp6, hits give low values 1.01 | locus YOR070C, strain gyp1, hits give low values 1.02 | locus YOR080W, strain dia2, hits give low values 1.03 | locus YOR083W, strain WHI5, hits give low values 1 | locus YOR106W, strain vam3, hits give low values 1.01 | locus YOR231W, strain MKK1, hits give low values 0.945 | locus YOR265W, strain rbl2, hits give low values 1.02 | locus YOR270C, strain vph1, hits give low values 1.04 | locus YOR290C, strain snf2, hits give low values 0.982 | locus YPL051W, strain arl3, hits give low values 1 | locus YPL078C, strain atp4, hits give low values 1.01 | locus YPL106C, strain sse1, hits give low values 1.04 | locus YPL240C, strain hsp82, hits give low values 1.02 | locus YPL256C, strain CLN2, hits give low values 0.962
